From PubChem
G9a inh-1 = inhibitors of human histone lysine methyltransferase G9a | Q96KQ7 | G9a H3K9 monomethylation, AlphaScreen, 2 h | Potency, µM (doses to about 102 µM), most hits filed as inhibitors | hit rate 8.8% among 350,000 | AID 504332; note: nearly all actives have a fitted effect of over 75% in size
Target sequence (Q96KQ7 913-1193 limits assumed): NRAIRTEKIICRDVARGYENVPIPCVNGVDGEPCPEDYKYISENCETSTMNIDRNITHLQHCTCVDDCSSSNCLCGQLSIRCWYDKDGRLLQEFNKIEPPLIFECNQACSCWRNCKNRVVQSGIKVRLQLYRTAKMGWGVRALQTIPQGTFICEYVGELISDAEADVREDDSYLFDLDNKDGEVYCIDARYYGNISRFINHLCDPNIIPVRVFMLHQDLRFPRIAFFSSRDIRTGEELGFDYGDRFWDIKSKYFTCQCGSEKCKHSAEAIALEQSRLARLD
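Methyltransferase reactions run at room temperature for 2 h (20 nM enzyme, 500 nM biotin-H3K9 peptide, 20 uM SAM) after a 15 min compound preincubation; product detected by AlphaScreen beads and anti-H3K9me1 antibody.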
BAZ2B inh = blocks human BAZ2B; Q9UIF8; AlphaScreen BAZ2B-H3K14Ac peptide displacement; Potency, µM (highest dose often 114 µM), hits mostly inhibitors; hit rate 4.4% among 360,000; AID 504333; note: nearly all actives have a fitted effect of over 60% in size
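AlphaScreen displacement: compounds (up to 110uM) incubated 30 min at room temperature with a preformed 50 nM BAZ2B/50 nM biotinylated H3K14Ac peptide complex in PBS pH 7.4 with Tween-20. Donor and acceptor beads at 10 ug/mL final added, 20 min light-protected before reading.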
HP1b chromo inh = inhibitors of HP1-beta chromodomain binding to methylated histone tails; P83916; AlphaScreen HP1-beta / biotin-H3K9me3 peptide binding; Potency, µM (highest dose often 114 µM), actives largely listed as inhibitors; hit rate 0.56% among 390,000; AID 540317; note: nearly all actives have a fitted effect of over 70% in size
Target sequence (P83916 whole entry, looked up): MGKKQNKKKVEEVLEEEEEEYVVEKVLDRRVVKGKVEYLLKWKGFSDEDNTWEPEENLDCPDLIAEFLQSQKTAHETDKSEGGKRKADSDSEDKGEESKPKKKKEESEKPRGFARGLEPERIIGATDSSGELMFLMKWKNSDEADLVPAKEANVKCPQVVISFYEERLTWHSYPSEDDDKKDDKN
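AlphaScreen: HP1-beta (50 nM) preformed 30 min with biotin-H3(1-18)K9me3 peptide (50 nM) in PBS pH 7.4, 0.01% Tween-20. Compound added for 30 min at RT, then streptavidin donor/nickel chelate acceptor beads (10 ug/mL) for 30 min.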
PLK1 PBD inh = blocks phosphopeptide binding to human PLK1 polo-box domain. Potency, µM, actives largely listed as inhibitors. AID 720504. Plk1 PBD binding of FITC phosphopeptide, fluorescence polarization. P53350. hit rate 2.8% among 360,000; note: series mostly up to about 57 µM; nearly all actives have a fitted effect of over 65% in size
ALOX12 inh = ALOX12 (human) lipoxygenase inhibition; AID 1671190; purified 12hLO, xylenol orange hydroperoxide absorbance; Potency, µM (doses to about 108 µM), actives largely listed as inhibitors; hit rate 1.1% among 580,000
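Hydroperoxide product was detected by ferrous iron/xylenol orange as the 573 to 405 nm absorbance ratio. Arachidonic acid at 40 uM (final) was turned over for 30 min at room temperature by 150 nM human 12hLO, pH 7.0 Hepes buffer, after 15 min compound preincubation.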
JMJD2A Tudor = JMJD2A Tudor domain (human) inhibition. O75164. AlphaScreen JMJD2A-Tudor / H3K4me3 peptide binding. Potency, µM (doses to about 114 µM), most hits filed as inhibitors. hit rate 4.4% among 390,000; note: nearly all actives have a fitted effect of over 50% in size
G9a inh-2 = inhibits human G9a histone lysine methyltransferase, hit confirmation | shares compounds with JMJD2A Tudor | G9a H3K9 monomethylation, AlphaScreen, 2 h | Potency, µM, most hits filed as inhibitors | hit rate 89% among 370 | AID 588344; note: nearly all actives have a fitted effect of over 65% in size
Hits are given with their value; [ ] = dose if it differs, or a comment. Sampled rows, rich in hits. Any-hit rate of the full collection: about 9%. Calls come from the whole dose curve; as a rule, active = well fitted curve in the direction sought with a large enough effect; inconclusive = small, poorly fitted or top-dose-only effect, or another doubt; inactive = no such curve, though single readings can be large; an effect the other way counts as inactive or inconclusive.

Results for Cc1cc(C)c(C#N)c(Nc2ccccc2F)n1 ?
G9a inh-1: inactive; BAZ2B inh: inactive; HP1b chromo inh: inactive; PLK1 PBD inh: inactive; ALOX12 inh: inactive; JMJD2A Tudor: inactive

How did COc1ccc(C)cc1NC(=O)C(NCC(O)c1ccccc1)c1ccccc1 (stereo not drawn) do in these assays?
G9a inh-1: 2.8µM; BAZ2B inh: 22µM; HP1b chromo inh: inconclusive; PLK1 PBD inh: inactive; ALOX12 inh: inactive; JMJD2A Tudor: 10µM; G9a inh-2: 14

What do the screens show for `CC(=O)c1ccc(S(=O)(=O)N2CCCC(N(C)CCc3ccccn3)C2)cc1` (stereo not drawn)?
G9a inh-1: inconclusive; BAZ2B inh: inactive; HP1b chromo inh: inactive; PLK1 PBD inh: inactive; ALOX12 inh: inactive; JMJD2A Tudor: inactive; G9a inh-2: inconclusive

What do the screens show for `C[C@@H]1CN([C@@H](C)CO)C(=O)c2cc(Br)cnc2O[C@H]1CN(C)C(=O)c1ccncc1`?
PLK1 PBD inh: inactive; ALOX12 inh: inactive

How did Cc1nc(NC(=O)CSc2ccccc2N)sc1C do in these assays?
G9a inh-1: inconclusive; BAZ2B inh: inactive; HP1b chromo inh: inactive; PLK1 PBD inh: inconclusive; ALOX12 inh: inactive; JMJD2A Tudor: inactive; G9a inh-2: 18

How did CCOc1ccccc1/C=C/C(=O)c1ccc(Cl)cc1 do in these assays?
G9a inh-1: inactive; BAZ2B inh: inactive; HP1b chromo inh: inactive; PLK1 PBD inh: inactive; ALOX12 inh: inactive; JMJD2A Tudor: inactive

Results for CCN1CCN(c2ccc(NC(=O)c3cc4ccccc4cc3OC)cc2C)CC1 ?
G9a inh-1: inconclusive; BAZ2B inh: inactive; HP1b chromo inh: inactive; PLK1 PBD inh: inactive; ALOX12 inh: inactive; JMJD2A Tudor: inactive; G9a inh-2: 3.2

Results for O=C(Nc1ccc(Cl)cc1)P(=O)(O)c1ccccc1 ?
HP1b chromo inh: inactive; PLK1 PBD inh: inactive; ALOX12 inh: inactive; JMJD2A Tudor: inactive

How did CC1=NN(c2nc(-c3ccccc3)cs2)C(=O)C1N=Nc1ccccc1 (stereo not drawn) do in these assays?
G9a inh-1: inconclusive; BAZ2B inh: inactive; HP1b chromo inh: inactive; PLK1 PBD inh: inactive; ALOX12 inh: inactive; JMJD2A Tudor: inconclusive

Results for COC(=O)c1ccccc1NC(=O)CNC(=O)c1ccc(OC)cc1 ?
G9a inh-1: inactive; BAZ2B inh: inactive; HP1b chromo inh: inactive; PLK1 PBD inh: inactive; ALOX12 inh: inactive; JMJD2A Tudor: inactive

How did CCN(CC)c1ccc(Nc2nc(-c3cccnc3)cs2)cc1 do in these assays?
G9a inh-1: 0.89µM; BAZ2B inh: 20µM; HP1b chromo inh: 40µM; PLK1 PBD inh: inactive; ALOX12 inh: inactive; JMJD2A Tudor: 13µM; G9a inh-2: 5

Results for Cc1ccc(/C=C/C(=O)N2CCCC(C)C2)cc1 (stereo not drawn) ?
G9a inh-1: inconclusive; BAZ2B inh: inactive; HP1b chromo inh: inactive; PLK1 PBD inh: inactive; ALOX12 inh: inactive; JMJD2A Tudor: inactive

Results for O=C(OCc1ccccc1)c1cccnc1 ?
G9a inh-1: 1.4µM; ALOX12 inh: inactive; G9a inh-2: 2.6

What do the screens show for `COc1cccc(C2=CC(=O)CC(C)(C)C2=O)c1`?
PLK1 PBD inh: inactive; ALOX12 inh: inactive

Results for Cc1ccc(S(=O)(=O)Nc2cccc(NC(=O)CN3CCCCC3)c2)cc1 ?
G9a inh-1: inconclusive; BAZ2B inh: inconclusive; HP1b chromo inh: inconclusive; PLK1 PBD inh: inactive; ALOX12 inh: inconclusive; JMJD2A Tudor: inconclusive; G9a inh-2: 2.8

What do the screens show for `CN(C)c1ccc(Nc2nc(-c3cccnc3)cs2)cc1`?
G9a inh-1: inconclusive; BAZ2B inh: inconclusive; HP1b chromo inh: inactive; PLK1 PBD inh: inactive; ALOX12 inh: inactive; JMJD2A Tudor: inactive; G9a inh-2: 0.5
